Results published in PubChem BioAssay AID743279 (National Center for Advancing Translational Sciences (NCATS), 2014).
Screen size: about 360,000 compounds; about 17,000 (4.7%) were called active. Not shown: some 5% with an inconclusive outcome. Shown is part of a subset that was picked to be rich in actives. Unmarked numbers belong to inactive results. Cut-off read from the data, not from the text of the source: active = activity change below about -50%; inconclusive = mostly about -30% to -49%; inactive = weaker than that.

Test: qHTS for Inhibitors of Inflammasome Signaling: IL-1-beta AlphaLISA Primary Screen
Conditions: THP-1 LPS/ATP IL-1B secretion, 16 h; at 57.5 µM, hits give low values
Description: Inflammasomes are a set of intracellular multi-protein complexes that enable autocatalytic activation of inflammatory caspases and drive the innate immune response to counter harmful agents. […] A qHTS assay, based on AlphaLISA technology, was developed to screen the Molecular Libraries Small Molecule Repository (MLSMR) to look for novel inflammasome inhibitors. The assay detects IL-1B using AlphaLISA anti-IL-1B acceptor and donor beads. A decreased emission signal, indicating reduced IL-1B secretion, is the desired outcome for this assay. NIH Chemical Genomics Center [NCGC] NIH Molecular Libraries Probe Centers Network [MLPCN] MLPCN Grant: MH095513 Assay Provider: Shyam Biswal Ph.D., Johns Hopkins University Immunity. 2012 Jul 27;37(1):85-95. PMID: 22819042 [2] Curr Pharm Des. 2012;18(16):2320-8. PMID: 22390695
Three microliters containing 3000 THP-1 cells were dispensed into the wells of solid, white, tissue culture treated Greiner 1,536-well plates. Library compounds and positive control, Glyburide, were pin-transferred (23 nL) by a Kalypsys pin-tool equipped with a 1,536-pin array, resulting in final compound concentration ranges of 2.5 nM to 57.5 uM. After 1 hr of cell culture incubation (37 °C, 5% CO2), 1 microL of 1 microg/mL lipopolysaccharide (250 ng/mL, final) and 5 mM ATP (1.25 mM, final) were added to stimulate the cells. After 16 hr of cell culture incubation with the compounds, 1.5 uL of anti-IL-1B acceptor beads (6 ug/mL, final) and biotinylated antibody (0.6 nM, final) were added to the plate, followed by a 1 hr incubation at ambient temperature. To detect the secreted IL-1B, 1.5 uL of AlphaLISA SA-Donor beads (24 ug/mL, final) were added, followed by 30 min of incubation in the dark at ambient temperature. The AlphaLISA signal was read by a PerkinElmer EnVision plate reader with an ultrasensitive luminescence detector and 1536 Plate HTS AlphaScreen aperture (excitation of 680nm and emission of 615nm).
% is set by controls: 0 for no effect and ±100 for the full control effect.

Row | Compound | activity change
1 | Cc1ccc2oc(=O)ccc2c1 | 12.6%
2 | CCOc1ccc(NC(=O)CN(C)C(=O)c2c(C)noc2C)cc1OCC | 2.67%
3 | CNc1nc(=O)n(C2CCCO2)cc1C (configuration not stated) | -1.08%
4 | O=C1CCC/C=C\C[C@@H](CC(=O)N(CCO)Cc2ccccc2)C(=O)NCCO1 | 36.5%
5 | N#C/C(=C(/O)COC(=O)COc1ccc(Cl)cc1)c1nc2ccccc2[nH]1 | -99.4% (active)
6 | Cc1cc(C(=O)NC2CCN(Cc3ccccc3)CC2)n[nH]1 | -8.74%
7 | Cc1ccc(NS(=O)(=O)c2cc3c(cc2C)NC(=O)CO3)cc1 | -0.465%
8 | Fc1cnc(N2CCOCC2)nc1NCc1ccccc1 | 38.4%
9 | O=C(CCc1nc2ccccc2c(=O)[nH]1)OCC(=O)c1cccc(Cl)c1 | 0%
10 | Cc1noc(C)c1COC(=O)c1cc2ccccc2cc1O | -1.49%
11 | Cc1ccccc1NC(=O)Cc1nc(COC(=O)c2ccc(C(F)(F)F)cc2)cs1 | -4.36%
12 | O=C(Cc1ccccc1)NC(=S)Nc1ccc(N2CCCCC2)cc1 | -8.88%
13 | C[n+]1cccc(C(=O)O)c1 | -10.8%
14 | Cc1nc(/N=C(\N)NC(=O)NC2CCCCC2)nc2ccccc12 | -104% (active)
15 | CCCNC(=O)c1cc(C2CCCCN2C(=O)OC)on1 (configuration not stated) | 0%
16 | CCOc1nc(OCC)nc(-n2cc(-c3ccccc3)nn2)n1 | -60.1% (active)
17 | Fc1ccc2[nH]c3c(N4CCN(Cc5ccc6c(c5)OCO6)CC4)ncnc3c2c1 | -94.7% (active)
18 | CC(Cc1cccs1)N(Cc1ccc(Cl)cc1)C(=O)c1ccncc1 (configuration not stated) | 20.4%
19 | CCOC(=O)COc1nc(C)cc(C(F)(F)F)c1C#N | -4.72%
20 | FC(F)(F)c1cccc(N/N=C/c2ccccc2)c1 | -1.73%
21 | O=C(CN1C(=O)/C(=C\c2ccccc2F)SC1=S)Nc1nc2ccccc2s1 | -3.88%
22 | CCC(c1nnnn1Cc1ccco1)N(CCc1ccccc1)Cc1cc2cccc(C)c2[nH]c1=O (configuration not stated) | -4.44%
23 | CN(Cc1ccccc1F)C(=O)C(Cc1ccccc1)NC(=O)c1ccccc1 (configuration not stated) | -84.2% (active)

Row | Compound | activity change
24 | O=C(Cc1ccccc1)Nc1cccc(NC(=O)c2ccccc2)c1 | -19.5%
25 | COc1ccc(OCCCCN2CCC(C)CC2)cc1 | -29.3%
26 | Nc1nc(NCCCN2CCOCC2)nc(Nc2ccccc2)c1[N+](=O)[O-] | -59.1% (active)
27 | CCCC(=O)N1CCC1(C)C(=O)NS(=O)(=O)c1ccc(Cl)cc1 (configuration not stated) | 26%
28 | Cc1ccc(OCC(=O)Nc2ccccc2C(=O)NC2CC2)cc1C | 0%
29 | O=C(CSc1cccc2cccnc12)N/N=C/c1cccnc1 | -96.5% (active)
30 | CCN1CCN(C(=O)CCN2C(=O)c3ccccc3C2=O)CC1 | 15.8%
31 | Cc1cc(C)nc(SCC(=O)N(C)C)n1 | 0%
32 | COc1cc(NC(=O)C2=C(C)OCCS2)c(Cl)cc1C(=O)NCCCN1CCCC(C)C1 (configuration not stated) | -28.6%
33 | C/C=C/c1ccc(OCCOc2ccc(C=O)cc2OC)c(OC)c1 | 3.9%
34 | O=C(COC(=O)/C=C/c1ccc(Cl)cc1)NC1CCS(=O)(=O)C1 (configuration not stated) | 1.68%
35 | COc1ccccc1OCCNC(=O)C(CCSC)NC(=O)COc1ccccc1 (configuration not stated) | -18.9%
36 | CC(=O)Nc1ccc(SCC(=O)NC(=O)c2ccc(Cl)cc2)cc1 | -2.04%
37 | CCc1nc2c(OCc3ccc(Cl)cc3Cl)cccn2c1N(C)C(=O)C(C)C | -84.1% (active)
38 | Cc1ccc(Cc2c(C)nc3nc(SCC(=O)NCCN4CCOCC4)nn3c2C)cc1 | 7.76%
39 | O=C1OCC2=C1C(c1ccc(Cl)cc1)c1cc3c(cc1O2)OCO3 (configuration not stated) | -0.909%
40 | COC(=O)C[C@H]1C=C[C@@H](NS(=O)(=O)c2ccc(C)cc2)[C@@H](CO)O1 | 34.5%
41 | O=C(Nc1nc(-c2ccco2)c(-c2ccco2)s1)c1ccco1 | -77.4% (active)
42 | CNS(=O)(=O)c1cnccc1N1CCN(c2cccc(C)c2)CC1 | -2.21%
43 | COc1ccc(S(=O)(=O)NC(=O)C2(C)CCN2C(=O)c2ccccc2CCc2ccccc2)cc1 (configuration not stated) | 22.1%
44 | O=C(C(=O)N1CCN(c2ccccc2)CC1)c1ccc2c(c1)OCO2 | -2.25%
45 | Cc1ccc(NC(=O)O/N=C/c2cccc([N+](=O)[O-])c2)cc1 | -1.61%
46 | CCOC(=O)C1(C)CCCN(C(=O)c2ccc(F)c(Cl)c2)C1 (configuration not stated) | 7.31%

Row | Compound | activity change
47 | Cc1cc(C)c(C2C3=C(Nc4c2c(C)nn4-c2ccccn2)c2ccccc2C3=O)c(C)c1 (configuration not stated) | -68.9% (active)
48 | COc1cccc(C(=O)Nc2ccc3nc4n(c(=O)c3c2)CCCCC4)c1 | 5.21%
49 | O=C(Nc1ccc(Cl)cn1)c1ccccc1-c1ccccc1 | 7.39%
50 | C[C@H](CO)N1C[C@H](C)[C@H](CN(C)C(=O)Nc2ccc3c(c2)OCO3)Oc2ncc(Br)cc2C1=O | -12.4%
51 | COc1ccc(/C=C2\SC(=S)N(CCC(=O)N3CCOCC3)C2=O)cc1OC | -10.5%
52 | Cc1nc(SCc2ccc(F)cc2)c([N+](=O)[O-])[nH]1 | 15.4%
53 | O=C(O)c1ccccc1/C=N/Nc1ccc(S(=O)(=O)Nc2ccc(Cl)cc2)cc1[N+](=O)[O-] | 12.8%
54 | CC(C)Nc1nc(NCCOc2ccccc2Cl)c2sccc2n1 | -90.6% (active)
55 | CCn1c(SCC(=O)Nc2ccc(Br)cc2)nc2sc3c(c2c1=O)CCN(C)C3 | -54.3% (active)
56 | Cc1ccc2c(c1)C1CN(C)CCC1N2C(=S)Nc1ccc(Cl)cc1Cl (configuration not stated) | -84.8% (active)
57 | Cc1ccccc1NC(=O)Cc1nc(COC(=O)C(C)(C)Oc2ccc(Cl)cc2)cs1 | 17%
58 | Cc1noc(C)c1C(=O)N1CCC1(C)C(=O)NS(=O)(=O)c1ccc(C#N)cc1 (configuration not stated) | -5.56%
59 | Cc1cccc(-c2noc(-c3ccc(F)cc3)n2)c1 | 19.9%
60 | Cc1cnc(C(=O)OCc2c(C)cc(C(C)(C)C)cc2C)cn1 | -4.05%
61 | Cc1cccc(C(=O)N2CCc3c([nH]c4ccccc34)C2CC(C)C)n1 (configuration not stated) | 7.12%
62 | C#CCOCCOCCOCCNc1nc(N2CCN(C(=O)Cn3cc(CCCCN)nn3)CC2)nc(N2CCN(C(=O)[C@H](CCCCN)n3cc(CCC(=O)O)nn3)CC2)n1 | 58.3%
63 | CC1CCN(C(=O)c2ccc(S(=O)(=O)Cc3cc(F)ccc3F)c([N+](=O)[O-])c2)CC1 | -96.6% (active)
64 | N/C(Cc1ccc([N+](=O)[O-])cc1)=N\OC(=O)COc1ccc2ccccc2c1 | -59.9% (active)
65 | COc1cc2ccccc2cc1C(=O)N(CCN(C)C)c1nc2c(F)cccc2s1 | 14.7%
66 | CC(C)Oc1cc(F)ccc1-c1cc(C(=O)Nc2cccc(Cl)c2)[nH]n1 | 19.8%
67 | CC1(C(=O)O)CCCN(C(=O)/C=C/c2ccccc2)C1 (configuration not stated) | 17.4%
68 | CCOC(=O)C1(C)CCCN(C(=O)c2cccc(Cl)c2)C1 (configuration not stated) | 37%
69 | Cc1nn(-c2ccccc2)c(C)c1/C=C/C(=O)OC(C)C(N)=O (configuration not stated) | 9.76%

Row | Compound | activity change
70 | CN(CCc1ccccc1)c1ccc([N+](=O)[O-])cn1 | 25.8%
71 | COc1ccc(-n2cc(-c3ccccc3)c3c(=S)nc[nH]c32)cc1 | 18.8%
72 | COc1cccc(-c2nn(-c3ccccc3)cc2/C=C(\C#N)C(=O)NCCCn2ccnc2)c1 | -84% (active)
73 | COc1ccc(OC)c(C(=O)c2ccc(C(=O)N3CCN(Cc4csc(C)n4)CC3)cc2)c1 | 27.4%
74 | Cn1c(-c2ccccc2)c[n+]2c1CCCCC2 | -10.2%
75 | OCC1OC(n2cnc3c(N4CCCC4)ncnc32)C(O)C1O (configuration not stated) | 86.8%
76 | COc1cc(C(O)c2nc(-c3cnn(C)c3)cs2)ccc1F (configuration not stated) | 25.9%
77 | Cc1cc(C(=O)N2CCCC2(C)C(=O)O)c(C)o1 (configuration not stated) | -11.9%
78 | O=C(COC(=O)c1ccccc1)c1ccc2c(c1)OCCO2 | -8.63%
79 | CCOC(=O)C1CCCN(C(=O)Cn2ncc3c(=O)oc4ccc(C)cc4c32)C1 (configuration not stated) | 2.35%
80 | Cc1c(C(=O)NCc2ccc(C#N)cc2)sc(=O)n1Cc1ccc(C(=O)N(C)C)cc1 | -7.66%
81 | Oc1ccc(/C=N/N(Cc2ccccc2)c2ccccc2)cc1 | -72.7% (active)
82 | c1ccc(C(c2ccccc2)N2CCN(Cc3nnnn3C3CCCCC3)CC2)cc1 | 20.1%
83 | COc1cccc(NC(=O)C2(C)CCN2Cc2ccccc2Cl)c1 (configuration not stated) | -11.6%
84 | O=C1C(=O)N(CC2COc3ccccc3O2)c2ccccc21 (configuration not stated) | 11.2%
85 | CCCCN1C(=O)C(CC(=O)NCc2cccs2)CC(C(=O)N2CCCCCC2)=C1C (configuration not stated) | 7%
86 | COc1ccc2ccccc2c1/C=N/NC(=O)c1cc(C)[nH]n1 | 0%
87 | COc1ccc(-c2cc(C(=O)N(C)CC(=O)Nc3ccccc3Cl)c3ccccc3n2)cc1OC | -52.1% (active)
88 | Cc1cc(C)c2c(n1)nn1c(-n3ccnc3)cc(C)nc21 | -75.6% (active)
89 | CCCCCC1CCC(c2nnc(SCC(C)=O)o2)CC1 (configuration not stated) | 0.218%
90 | Cc1cc2[nH]ncc2cc1NC(=S)NC(=O)c1ccccc1 | -1.02%
91 | Nc1nc2ncccn2c1-c1ccccc1 | 18.6%
92 | N#C/C(=C(\O)C(F)(F)F)c1nnc2n1CCCCC2 | 11.5%
